Data from the supplement of paper PMC6411743.
± gives the standard deviation of the averaged measurements. Of roughly 6,200 targets only a part is listed; those with the largest changes were picked by preference.

Compound: Nc1ncnc2c1ncn2[C@@H]1O[C@H](COP(=O)(O)OP(=O)(O)NP(=O)(O)O)[C@@H](O)[C@H]1O [adenylyl imidodiphosphate]
Assay: NP40-soluble protein abundance relative to vehicle (solubility fold change) (ratio); higher = more soluble protein in presence of AMP-PNP
Method in brief: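 Data come from three independent experiments in which Dounce-homogenised Jurkat crude lysate was treated at eight concentrations from 0.1 to 10 mM. Treatment ran 10 min at room temperature and then 3 min at 37 °C, after which 0.8% NP40 and benzonase were added for 60 min at 4 °C before ultracentrifugation. The supernatant underwent TMT labelling and LC-MS/MS, and vsn-normalised intensities were expressed as fold change against the detergent-processed vehicle in each replicate.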

UniProt Q15642-2|Q15642-3|Q15642-4|W4VSQ9|M0R0F9
NP40-soluble protein abundance (concentration: 1mM): 1.09 ± 0.014 | NP40-soluble protein abundance (concentration: 2mM): 1.07 ± 0.036 | NP40-soluble protein abundance (concentration: 4mM): 1.07 ± 0.014 | NP40-soluble protein abundance (concentration: 6mM): 1.04 ± 0.054 | NP40-soluble protein abundance (concentration: 8mM): 1.07 ± 0.025 | NP40-soluble protein abundance (concentration: 10mM): 1.06 ± 0.065

DNAJB14 (UniProt Q8TBM8)
NP40-soluble protein abundance (concentration: 1mM): 0.975 ± 0.025 | NP40-soluble protein abundance (concentration: 2mM): 0.987 ± 0.066 | NP40-soluble protein abundance (concentration: 4mM): 0.971 ± 0.028 | NP40-soluble protein abundance (concentration: 6mM): 0.953 ± 0.039 | NP40-soluble protein abundance (concentration: 8mM): 0.952 ± 0.035 | NP40-soluble protein abundance (concentration: 10mM): 0.947 ± 0.035

TTC37 (UniProt Q6PGP7)
NP40-soluble protein abundance (concentration: 1mM): 0.822 ± 0.084 | NP40-soluble protein abundance (concentration: 2mM): 0.793 ± 0.14 | NP40-soluble protein abundance (concentration: 4mM): 0.791 ± 0.11 | NP40-soluble protein abundance (concentration: 6mM): 0.768 ± 0.077 | NP40-soluble protein abundance (concentration: 8mM): 0.761 ± 0.078 | NP40-soluble protein abundance (concentration: 10mM): 0.76 ± 0.079

CLYBL (UniProt Q8N0X4)
NP40-soluble protein abundance (concentration: 1mM): 1.01 ± 0.016 | NP40-soluble protein abundance (concentration: 2mM): 0.978 ± 0.013 | NP40-soluble protein abundance (concentration: 4mM): 1 ± 0.02 | NP40-soluble protein abundance (concentration: 6mM): 0.982 ± 0.043 | NP40-soluble protein abundance (concentration: 8mM): 0.9692 ± 0.0037 | NP40-soluble protein abundance (concentration: 10mM): 0.9819 ± 0.0062

UniProt Q16666|Q16666-2
Sequence of UniProt Q16666 (Q16666 whole entry): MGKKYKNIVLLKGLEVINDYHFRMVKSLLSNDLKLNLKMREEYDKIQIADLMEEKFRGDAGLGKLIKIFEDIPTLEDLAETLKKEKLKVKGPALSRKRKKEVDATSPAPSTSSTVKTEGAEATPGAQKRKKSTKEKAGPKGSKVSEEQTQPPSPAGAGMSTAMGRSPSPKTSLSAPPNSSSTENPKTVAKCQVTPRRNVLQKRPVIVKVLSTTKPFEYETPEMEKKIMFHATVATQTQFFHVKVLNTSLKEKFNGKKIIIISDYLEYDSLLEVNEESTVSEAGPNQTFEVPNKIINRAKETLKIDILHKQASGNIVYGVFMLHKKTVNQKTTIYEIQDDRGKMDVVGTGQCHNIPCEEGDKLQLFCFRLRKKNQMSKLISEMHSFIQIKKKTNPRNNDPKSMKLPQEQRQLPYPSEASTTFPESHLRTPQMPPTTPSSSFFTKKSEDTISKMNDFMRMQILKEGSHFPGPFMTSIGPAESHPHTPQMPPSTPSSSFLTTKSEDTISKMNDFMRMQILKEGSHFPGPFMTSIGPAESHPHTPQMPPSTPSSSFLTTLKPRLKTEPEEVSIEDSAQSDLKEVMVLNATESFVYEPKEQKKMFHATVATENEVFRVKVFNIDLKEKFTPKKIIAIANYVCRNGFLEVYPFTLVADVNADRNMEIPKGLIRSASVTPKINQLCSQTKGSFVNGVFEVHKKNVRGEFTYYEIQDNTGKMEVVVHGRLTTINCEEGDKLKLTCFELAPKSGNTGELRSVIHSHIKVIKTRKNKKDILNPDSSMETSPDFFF
NP40-soluble protein abundance (concentration: 1mM): 1.06 ± 0.052 | NP40-soluble protein abundance (concentration: 2mM): 1.11 ± 0.023 | NP40-soluble protein abundance (concentration: 4mM): 1.22 ± 0.069 | NP40-soluble protein abundance (concentration: 6mM): 1.43 ± 0.14 | NP40-soluble protein abundance (concentration: 8mM): 1.49 ± 0.14 | NP40-soluble protein abundance (concentration: 10mM): 1.53 ± 0.19

UniProt Q13362-2|Q13362-3|Q13362-4
NP40-soluble protein abundance (concentration: 1mM): 0.982 ± 0.017 | NP40-soluble protein abundance (concentration: 2mM): 1.04 ± 0.036 | NP40-soluble protein abundance (concentration: 4mM): 0.989 ± 0.018 | NP40-soluble protein abundance (concentration: 6mM): 0.976 ± 0.036 | NP40-soluble protein abundance (concentration: 8mM): 0.948 ± 0.018 | NP40-soluble protein abundance (concentration: 10mM): 0.966 ± 0.043

UniProt Q14156|Q14156-2
NP40-soluble protein abundance (concentration: 1mM): 0.9764 ± 0.0041 | NP40-soluble protein abundance (concentration: 2mM): 0.961 ± 0.041 | NP40-soluble protein abundance (concentration: 4mM): 0.9737 ± 0.0064 | NP40-soluble protein abundance (concentration: 6mM): 0.952 ± 0.023 | NP40-soluble protein abundance (concentration: 8mM): 0.973 ± 0.015 | NP40-soluble protein abundance (concentration: 10mM): 0.953 ± 0.018

UniProt Q86UK7|Q86UK7-3|Q86UK7-2
NP40-soluble protein abundance (concentration: 1mM): 1.03 ± 0.043 | NP40-soluble protein abundance (concentration: 2mM): 1.03 ± 0.022 | NP40-soluble protein abundance (concentration: 4mM): 1.07 ± 0.031 | NP40-soluble protein abundance (concentration: 6mM): 1.08 ± 0.038 | NP40-soluble protein abundance (concentration: 8mM): 1.1 ± 0.048 | NP40-soluble protein abundance (concentration: 10mM): 1.11 ± 0.07

UniProt Q7Z3B4|Q7Z3B4-3
NP40-soluble protein abundance (concentration: 1mM): 0.969 ± 0.054 | NP40-soluble protein abundance (concentration: 2mM): 0.9436 ± 0.0042 | NP40-soluble protein abundance (concentration: 4mM): 1 ± 0.064 | NP40-soluble protein abundance (concentration: 6mM): 1.07 ± 0.067 | NP40-soluble protein abundance (concentration: 8mM): 1.13 ± 0.078 | NP40-soluble protein abundance (concentration: 10mM): 1.09 ± 0.11

UniProt Q86VR2
Sequence of UniProt Q86VR2 (Q86VR2 whole entry): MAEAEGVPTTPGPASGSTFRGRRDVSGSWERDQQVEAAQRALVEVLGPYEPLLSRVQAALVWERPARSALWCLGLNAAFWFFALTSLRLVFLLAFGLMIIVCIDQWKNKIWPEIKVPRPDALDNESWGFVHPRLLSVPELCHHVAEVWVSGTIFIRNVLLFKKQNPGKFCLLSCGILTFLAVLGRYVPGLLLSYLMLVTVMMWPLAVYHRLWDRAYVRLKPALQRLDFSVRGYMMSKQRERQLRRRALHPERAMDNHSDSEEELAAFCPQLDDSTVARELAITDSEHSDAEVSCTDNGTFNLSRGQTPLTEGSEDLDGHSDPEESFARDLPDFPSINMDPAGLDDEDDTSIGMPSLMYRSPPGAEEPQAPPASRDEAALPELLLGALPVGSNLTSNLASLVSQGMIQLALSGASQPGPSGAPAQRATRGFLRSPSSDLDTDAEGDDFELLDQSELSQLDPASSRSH
NP40-soluble protein abundance (concentration: 1mM): 0.989 ± 0.0052 | NP40-soluble protein abundance (concentration: 2mM): 0.966 ± 0.024 | NP40-soluble protein abundance (concentration: 4mM): 0.977 ± 0.025 | NP40-soluble protein abundance (concentration: 6mM): 0.976 ± 0.015 | NP40-soluble protein abundance (concentration: 8mM): 0.9994 ± 0.002 | NP40-soluble protein abundance (concentration: 10mM): 0.952 ± 0.01

UniProt Q969T7|Q969T7-2
Sequence of UniProt Q969T7 (Q969T7 whole entry): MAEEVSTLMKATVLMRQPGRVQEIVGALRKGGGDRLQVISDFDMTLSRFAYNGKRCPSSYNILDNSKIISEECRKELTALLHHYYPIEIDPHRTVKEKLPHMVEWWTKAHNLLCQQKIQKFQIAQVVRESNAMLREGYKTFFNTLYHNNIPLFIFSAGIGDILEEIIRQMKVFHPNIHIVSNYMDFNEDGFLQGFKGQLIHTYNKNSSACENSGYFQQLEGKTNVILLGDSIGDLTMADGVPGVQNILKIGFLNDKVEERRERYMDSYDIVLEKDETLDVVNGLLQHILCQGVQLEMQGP
NP40-soluble protein abundance (concentration: 1mM): 0.981 ± 0.054 | NP40-soluble protein abundance (concentration: 2mM): 0.95 ± 0.043 | NP40-soluble protein abundance (concentration: 4mM): 0.999 ± 0.029 | NP40-soluble protein abundance (concentration: 6mM): 0.966 ± 0.025 | NP40-soluble protein abundance (concentration: 8mM): 0.96 ± 0.042 | NP40-soluble protein abundance (concentration: 10mM): 0.963 ± 0.046

DARS2 (UniProt Q6PI48)
NP40-soluble protein abundance (concentration: 1mM): 0.939 ± 0.049 | NP40-soluble protein abundance (concentration: 2mM): 0.861 ± 0.12 | NP40-soluble protein abundance (concentration: 4mM): 0.924 ± 0.016 | NP40-soluble protein abundance (concentration: 6mM): 0.918 ± 0.036 | NP40-soluble protein abundance (concentration: 8mM): 0.942 ± 0.021 | NP40-soluble protein abundance (concentration: 10mM): 0.89 ± 0.012

UniProt Q15223
Sequence of UniProt Q15223 (Q15223 whole entry): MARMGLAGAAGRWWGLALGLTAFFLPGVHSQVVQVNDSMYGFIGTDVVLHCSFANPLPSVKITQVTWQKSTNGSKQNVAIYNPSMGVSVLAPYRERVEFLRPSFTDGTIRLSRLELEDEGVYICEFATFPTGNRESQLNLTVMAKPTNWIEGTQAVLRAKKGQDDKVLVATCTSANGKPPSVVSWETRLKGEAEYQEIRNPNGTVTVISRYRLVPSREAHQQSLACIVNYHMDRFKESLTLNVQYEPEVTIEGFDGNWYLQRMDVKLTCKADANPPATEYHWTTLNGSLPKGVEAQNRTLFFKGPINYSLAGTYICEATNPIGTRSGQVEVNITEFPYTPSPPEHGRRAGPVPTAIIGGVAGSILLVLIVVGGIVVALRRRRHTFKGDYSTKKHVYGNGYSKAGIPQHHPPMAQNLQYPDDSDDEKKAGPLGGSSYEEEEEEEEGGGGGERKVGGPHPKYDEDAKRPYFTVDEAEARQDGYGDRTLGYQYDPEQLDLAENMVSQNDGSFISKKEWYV
NP40-soluble protein abundance (concentration: 1mM): 1.01 ± 0.026 | NP40-soluble protein abundance (concentration: 2mM): 1.028 ± 0.0082 | NP40-soluble protein abundance (concentration: 4mM): 1.011 ± 0.0089 | NP40-soluble protein abundance (concentration: 6mM): 1.01 ± 0.011 | NP40-soluble protein abundance (concentration: 8mM): 0.997 ± 0.023 | NP40-soluble protein abundance (concentration: 10mM): 1.01 ± 0.028

UniProt Q684P5-2|Q684P5-3|Q684P5
NP40-soluble protein abundance (concentration: 1mM): 1 ± 0.035 | NP40-soluble protein abundance (concentration: 2mM): 1 ± 0.024 | NP40-soluble protein abundance (concentration: 4mM): 0.997 ± 0.051 | NP40-soluble protein abundance (concentration: 6mM): 0.977 ± 0.029 | NP40-soluble protein abundance (concentration: 8mM): 0.963 ± 0.048 | NP40-soluble protein abundance (concentration: 10mM): 0.968 ± 0.026

UniProt Q92614|Q92614-2|Q92614-4
NP40-soluble protein abundance (concentration: 1mM): 1.02 ± 0.025 | NP40-soluble protein abundance (concentration: 2mM): 1.05 ± 0.026 | NP40-soluble protein abundance (concentration: 4mM): 1.01 ± 0.014 | NP40-soluble protein abundance (concentration: 6mM): 0.984 ± 0.045 | NP40-soluble protein abundance (concentration: 8mM): 0.955 ± 0.026 | NP40-soluble protein abundance (concentration: 10mM): 0.971 ± 0.042

UniProt Q93073|Q93073-2
NP40-soluble protein abundance (concentration: 1mM): 0.997 ± 0.026 | NP40-soluble protein abundance (concentration: 2mM): 1.01 ± 0.046 | NP40-soluble protein abundance (concentration: 4mM): 0.978 ± 0.039 | NP40-soluble protein abundance (concentration: 6mM): 0.996 ± 0.013 | NP40-soluble protein abundance (concentration: 8mM): 0.972 ± 0.024 | NP40-soluble protein abundance (concentration: 10mM): 0.971 ± 0.027

UniProt Q8N122|Q8N122-3
Sequence of UniProt Q8N122 (Q8N122 whole entry): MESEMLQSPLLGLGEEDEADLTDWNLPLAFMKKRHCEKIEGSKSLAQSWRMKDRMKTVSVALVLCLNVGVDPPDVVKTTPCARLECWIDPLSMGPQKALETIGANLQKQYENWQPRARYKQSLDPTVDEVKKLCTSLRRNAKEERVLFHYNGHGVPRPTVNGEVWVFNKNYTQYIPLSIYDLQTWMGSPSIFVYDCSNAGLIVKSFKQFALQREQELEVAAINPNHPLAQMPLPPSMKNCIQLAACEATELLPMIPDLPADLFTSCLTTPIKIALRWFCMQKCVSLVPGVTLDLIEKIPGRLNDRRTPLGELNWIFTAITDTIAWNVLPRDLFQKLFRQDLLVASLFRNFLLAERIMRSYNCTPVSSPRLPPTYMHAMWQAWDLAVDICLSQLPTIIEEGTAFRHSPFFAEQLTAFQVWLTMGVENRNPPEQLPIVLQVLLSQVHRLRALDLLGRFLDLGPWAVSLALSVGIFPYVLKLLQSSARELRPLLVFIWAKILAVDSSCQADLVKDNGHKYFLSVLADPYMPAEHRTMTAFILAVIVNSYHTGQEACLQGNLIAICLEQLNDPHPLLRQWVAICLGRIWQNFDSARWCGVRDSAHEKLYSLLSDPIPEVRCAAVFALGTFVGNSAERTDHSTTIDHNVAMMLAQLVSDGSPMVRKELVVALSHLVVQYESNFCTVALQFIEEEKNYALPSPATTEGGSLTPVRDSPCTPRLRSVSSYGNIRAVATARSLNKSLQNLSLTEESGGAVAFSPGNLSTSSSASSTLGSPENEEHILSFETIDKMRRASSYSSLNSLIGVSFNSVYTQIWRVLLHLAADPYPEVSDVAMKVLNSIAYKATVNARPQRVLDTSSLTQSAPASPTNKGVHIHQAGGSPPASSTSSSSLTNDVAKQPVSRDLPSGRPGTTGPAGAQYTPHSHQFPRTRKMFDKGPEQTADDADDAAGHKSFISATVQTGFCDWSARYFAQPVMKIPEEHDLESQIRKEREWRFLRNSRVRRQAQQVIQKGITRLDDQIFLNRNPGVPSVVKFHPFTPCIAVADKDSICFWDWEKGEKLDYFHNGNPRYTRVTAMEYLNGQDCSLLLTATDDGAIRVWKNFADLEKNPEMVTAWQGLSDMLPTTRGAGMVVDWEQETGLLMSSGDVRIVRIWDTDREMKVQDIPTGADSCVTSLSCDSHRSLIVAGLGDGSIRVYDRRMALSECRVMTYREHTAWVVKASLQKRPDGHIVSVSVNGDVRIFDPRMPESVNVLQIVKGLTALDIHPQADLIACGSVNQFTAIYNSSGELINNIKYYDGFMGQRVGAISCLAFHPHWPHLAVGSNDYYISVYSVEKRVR
NP40-soluble protein abundance (concentration: 1mM): 1.01 ± 0.031 | NP40-soluble protein abundance (concentration: 2mM): 0.955 ± 0.021 | NP40-soluble protein abundance (concentration: 4mM): 0.985 ± 0.011 | NP40-soluble protein abundance (concentration: 6mM): 0.972 ± 0.013 | NP40-soluble protein abundance (concentration: 8mM): 0.967 ± 0.018 | NP40-soluble protein abundance (concentration: 10mM): 0.994 ± 0.034

UniProt Q8WZA0|Q8WZA0-2
Sequence of UniProt Q8WZA0 (Q8WZA0 whole entry): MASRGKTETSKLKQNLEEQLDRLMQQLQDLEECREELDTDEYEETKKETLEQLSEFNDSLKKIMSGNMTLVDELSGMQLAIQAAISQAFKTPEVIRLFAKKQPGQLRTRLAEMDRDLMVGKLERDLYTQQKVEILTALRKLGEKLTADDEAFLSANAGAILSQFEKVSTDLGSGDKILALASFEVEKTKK
NP40-soluble protein abundance (concentration: 1mM): 0.969 ± 0.052 | NP40-soluble protein abundance (concentration: 2mM): 0.957 ± 0.0098 | NP40-soluble protein abundance (concentration: 4mM): 0.928 ± 0.059 | NP40-soluble protein abundance (concentration: 6mM): 0.912 ± 0.044 | NP40-soluble protein abundance (concentration: 8mM): 0.921 ± 0.034 | NP40-soluble protein abundance (concentration: 10mM): 0.859 ± 0.054

UniProt Q86YS7
NP40-soluble protein abundance (concentration: 1mM): 0.973 ± 0.015 | NP40-soluble protein abundance (concentration: 2mM): 0.97 ± 0.016 | NP40-soluble protein abundance (concentration: 4mM): 0.982 ± 0.017 | NP40-soluble protein abundance (concentration: 6mM): 0.942 ± 0.012 | NP40-soluble protein abundance (concentration: 8mM): 0.919 ± 0.015 | NP40-soluble protein abundance (concentration: 10mM): 0.948 ± 0.018

LEO1 (UniProt Q8WVC0)
NP40-soluble protein abundance (concentration: 1mM): 1.025 ± 0.006 | NP40-soluble protein abundance (concentration: 2mM): 1.04 ± 0.062 | NP40-soluble protein abundance (concentration: 4mM): 1.01 ± 0.029 | NP40-soluble protein abundance (concentration: 6mM): 1.02 ± 0.03 | NP40-soluble protein abundance (concentration: 8mM): 0.997 ± 0.016 | NP40-soluble protein abundance (concentration: 10mM): 1.02 ± 0.024

UniProt Q7L4P6|Q7L4P6-2
NP40-soluble protein abundance (concentration: 1mM): 1.21 ± 0.13 | NP40-soluble protein abundance (concentration: 2mM): 1.37 ± 0.095 | NP40-soluble protein abundance (concentration: 4mM): 1.2 ± 0.15 | NP40-soluble protein abundance (concentration: 6mM): 1.14 ± 0.16 | NP40-soluble protein abundance (concentration: 8mM): 1.03 ± 0.043 | NP40-soluble protein abundance (concentration: 10mM): 1.23 ± 0.19

TRAPPC5 (UniProt Q8IUR0)
Sequence of UniProt Q8IUR0 (Q8IUR0 whole entry): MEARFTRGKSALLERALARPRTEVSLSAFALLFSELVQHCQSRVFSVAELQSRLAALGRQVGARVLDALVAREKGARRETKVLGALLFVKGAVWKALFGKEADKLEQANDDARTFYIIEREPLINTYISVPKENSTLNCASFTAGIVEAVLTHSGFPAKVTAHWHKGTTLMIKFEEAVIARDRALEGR
NP40-soluble protein abundance (concentration: 1mM): 0.946 ± 0.055 | NP40-soluble protein abundance (concentration: 2mM): 0.933 ± 0.043 | NP40-soluble protein abundance (concentration: 4mM): 0.959 ± 0.073 | NP40-soluble protein abundance (concentration: 6mM): 1.187 ± 0.002 | NP40-soluble protein abundance (concentration: 8mM): 1.18 ± 0.043 | NP40-soluble protein abundance (concentration: 10mM): 1.12 ± 0.13

UniProt Q86U86|Q86U86-8
NP40-soluble protein abundance (concentration: 1mM): 1.051 ± 0.009 | NP40-soluble protein abundance (concentration: 2mM): 1.1 ± 0.014 | NP40-soluble protein abundance (concentration: 4mM): 1.15 ± 0.017 | NP40-soluble protein abundance (concentration: 6mM): 1.226 ± 0.008 | NP40-soluble protein abundance (concentration: 8mM): 1.29 ± 0.035 | NP40-soluble protein abundance (concentration: 10mM): 1.37 ± 0.09

NUBPL (UniProt Q8TB37)
Sequence of UniProt Q8TB37 (Q8TB37 whole entry): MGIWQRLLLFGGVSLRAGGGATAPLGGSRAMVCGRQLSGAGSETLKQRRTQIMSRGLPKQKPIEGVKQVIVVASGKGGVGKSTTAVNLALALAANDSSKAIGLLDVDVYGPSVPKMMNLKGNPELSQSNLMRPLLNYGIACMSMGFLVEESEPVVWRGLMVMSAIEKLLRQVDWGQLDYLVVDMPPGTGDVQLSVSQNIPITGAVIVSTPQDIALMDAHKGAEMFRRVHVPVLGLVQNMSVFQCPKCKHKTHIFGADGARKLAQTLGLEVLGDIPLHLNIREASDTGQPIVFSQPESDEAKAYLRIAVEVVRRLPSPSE
NP40-soluble protein abundance (concentration: 1mM): 1 ± 0.045 | NP40-soluble protein abundance (concentration: 2mM): 1.01 ± 0.057 | NP40-soluble protein abundance (concentration: 4mM): 1.02 ± 0.05 | NP40-soluble protein abundance (concentration: 6mM): 1.06 ± 0.092 | NP40-soluble protein abundance (concentration: 8mM): 1.03 ± 0.092 | NP40-soluble protein abundance (concentration: 10mM): 1.05 ± 0.076

TGFBRAP1 (UniProt Q8WUH2)
Sequence of UniProt Q8WUH2 (Q8WUH2 whole entry): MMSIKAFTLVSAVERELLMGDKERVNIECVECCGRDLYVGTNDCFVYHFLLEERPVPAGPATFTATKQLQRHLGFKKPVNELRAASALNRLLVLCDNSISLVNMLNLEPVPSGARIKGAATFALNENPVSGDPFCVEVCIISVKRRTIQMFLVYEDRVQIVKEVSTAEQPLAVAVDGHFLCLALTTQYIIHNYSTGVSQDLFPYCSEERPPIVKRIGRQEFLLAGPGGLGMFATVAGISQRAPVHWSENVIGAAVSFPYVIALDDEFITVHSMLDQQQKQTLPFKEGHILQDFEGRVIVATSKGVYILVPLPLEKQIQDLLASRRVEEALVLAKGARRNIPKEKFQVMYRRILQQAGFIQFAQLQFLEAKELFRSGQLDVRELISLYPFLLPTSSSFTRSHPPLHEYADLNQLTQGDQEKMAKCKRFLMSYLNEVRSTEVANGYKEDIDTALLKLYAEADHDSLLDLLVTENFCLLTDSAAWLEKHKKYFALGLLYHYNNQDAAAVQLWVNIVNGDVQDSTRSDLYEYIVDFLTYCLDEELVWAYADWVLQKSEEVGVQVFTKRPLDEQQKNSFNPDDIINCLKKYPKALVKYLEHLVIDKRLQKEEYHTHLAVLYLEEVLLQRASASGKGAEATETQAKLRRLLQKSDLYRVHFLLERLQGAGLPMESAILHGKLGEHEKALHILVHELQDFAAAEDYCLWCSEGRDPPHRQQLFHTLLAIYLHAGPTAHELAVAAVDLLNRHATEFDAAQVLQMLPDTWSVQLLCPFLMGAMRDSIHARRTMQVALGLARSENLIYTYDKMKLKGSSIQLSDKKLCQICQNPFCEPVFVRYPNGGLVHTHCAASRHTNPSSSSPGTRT
NP40-soluble protein abundance (concentration: 1mM): 0.96 ± 0.042 | NP40-soluble protein abundance (concentration: 2mM): 0.89 ± 0.093 | NP40-soluble protein abundance (concentration: 4mM): 0.93 ± 0.048 | NP40-soluble protein abundance (concentration: 6mM): 0.895 ± 0.064 | NP40-soluble protein abundance (concentration: 8mM): 0.916 ± 0.047 | NP40-soluble protein abundance (concentration: 10mM): 0.889 ± 0.052
